{"source": "PubChem BioAssay", "note": "Entries with a potency or affinity are not part of this list. Inconclusive results are not listed. Unmarked numbers belong to inactive results. How the calls were made is not given here."}
{"assay": "IGROV1 cell killing – plate reader, dry powder samples, PAX8 inhibitor project, dose response (AID 743043);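 further: more negative means fewer viable cells or more cytotoxicity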", "details": "IGROV1 ovarian cancer cell cytotoxicity; series mostly up to 35 µM; activity change, negative = cytotoxicity: at the top concentration"}
{"smiles": "C[C@H](CO)N1C[C@H](C)[C@@H](CN(C)S(=O)(=O)c2ccc(Cl)cc2)OCCCC[C@H](C)Oc2ccc(NS(=O)(=O)c3ccc(Cl)cc3)cc2C1=O", "activity change, negative = cytotoxicity": "13.6%"}
{"smiles": "CCCNC(=O)Nc1ccc2c(c1)OC[C@H](C)N(Cc1ccc(-c3ccccn3)cc1)C[C@@H](C)[C@@H](OC)CN(C)C2=O", "activity change, negative = cytotoxicity": "20.2%"}
{"smiles": "C[C@H]1CN([C@@H](C)CO)C(=O)c2cc(NS(=O)(=O)c3ccccc3)ccc2O[C@@H]1CN(C)Cc1ccc(Oc2ccccc2)cc1", "activity change, negative = cytotoxicity": "-15.6%"}
{"smiles": "C[C@@H]1CN([C@@H](C)CO)C(=O)Cc2cc(NC(=O)CCC(F)(F)F)ccc2O[C@H]1CN(C)Cc1ccc(-c2ccccc2)cc1", "activity change, negative = cytotoxicity": "1.47%"}
{"smiles": "C[C@@H]1CN([C@H](C)CO)C(=O)Cc2cc(NC(=O)Nc3ccc(F)cc3)ccc2O[C@H]1CN(C)Cc1ccc(Cl)c(Cl)c1", "activity change, negative = cytotoxicity": "10.3%"}
{"smiles": "C[C@@H]1CCCCO[C@@H](CN(C)Cc2ccc(C(F)(F)F)cc2)[C@@H](C)CN([C@@H](C)CO)C(=O)c2cc(NS(=O)(=O)c3ccccc3)ccc2O1", "activity change, negative = cytotoxicity": "1.4%"}
{"smiles": "C[C@@H]1CCCCO[C@H](CN(C)Cc2ccc(Cl)c(Cl)c2)[C@H](C)CN([C@@H](C)CO)C(=O)c2cc(NC(=O)Nc3ccccc3)ccc2O1", "activity change, negative = cytotoxicity": "10.1%"}
{"smiles": "COc1ccc(NC(=O)Nc2ccc3c(c2)CC(=O)N([C@H](C)CO)C[C@@H](C)[C@@H](CN(C)Cc2ccc(Oc4ccccc4)cc2)O3)cc1", "activity change, negative = cytotoxicity": "-8.13%"}
{"smiles": "C[C@@H]1CCCCO[C@H](CN(C)Cc2ccc(C(F)(F)F)cc2)[C@H](C)CN([C@@H](C)CO)C(=O)c2cc(NS(=O)(=O)c3cccs3)ccc2O1", "activity change, negative = cytotoxicity": "-2.92%"}
{"smiles": "CN1c2ccc(-c3cccc(F)c3)cc2[C@@H]2[C@@H](CCN2C(=O)Cc2ccccc2)[C@@H]1CO", "activity change, negative = cytotoxicity": "17.1%"}
{"smiles": "O=C(Nc1ccc(Cl)c(Cl)c1)N[C@@H]1CC[C@H](CCn2cc(C3CCCCC3)nn2)O[C@H]1CO", "activity change, negative = cytotoxicity": "9.94%"}
{"smiles": "COc1cccc(S(=O)(=O)N2CC[C@H]3[C@@H](CO)N(C)c4ccc(C#Cc5ccc(F)cc5)cc4[C@H]32)c1", "activity change, negative = cytotoxicity": "-1.85%"}
{"smiles": "O=C(C[C@H]1CC[C@H]2[C@@H](COC[C@@H](O)CN2Cc2ccc(Oc3ccccc3)cc2)O1)N1CCCCC1", "activity change, negative = cytotoxicity": "-2.43%"}
{"smiles": "C[C@@H]1CN([C@H](C)CO)C(=O)c2cc(NC(=O)Nc3ccc(F)cc3)ccc2O[C@@H](C)CCCCO[C@@H]1CN(C)Cc1ccc2c(c1)OCO2", "activity change, negative = cytotoxicity": "-8.36%"}
{"smiles": "C[C@@H]1CCCCO[C@H](CN(C)Cc2ccc(C(F)(F)F)cc2)[C@H](C)CN([C@H](C)CO)C(=O)c2cc(NS(=O)(=O)c3cccs3)ccc2O1", "activity change, negative = cytotoxicity": "4.56%"}
{"smiles": "C[C@@H]1CCCCO[C@@H](CN(C)Cc2ccc(C(F)(F)F)cc2)[C@@H](C)CN([C@@H](C)CO)C(=O)c2cc(NS(=O)(=O)c3ccc(F)cc3)ccc2O1", "activity change, negative = cytotoxicity": "-3.41% [at 30 µM]"}
{"smiles": "O=S(=O)(c1ccccc1F)N1CC[C@@H]2[C@@H](CO)Nc3ccc(C4=CCCCC4)cc3[C@@H]21", "activity change, negative = cytotoxicity": "8.64%"}
{"smiles": "Cc1noc(C)c1S(=O)(=O)N(C)C[C@@H]1OCCCC[C@H](C)Oc2ccc(NS(=O)(=O)c3ccc(Cl)cc3)cc2C(=O)N([C@H](C)CO)C[C@@H]1C", "activity change, negative = cytotoxicity": "-3.36%"}
{"smiles": "COc1ccc(NC(=O)Nc2ccc3c(c2)C(=O)N([C@@H](C)CO)C[C@@H](C)[C@@H](CN(C)CC2CCCCC2)OCCCC[C@@H](C)O3)cc1", "activity change, negative = cytotoxicity": "-6.2%"}
{"smiles": "C[C@@H]1CCCCO[C@@H](CN(C)C(=O)Nc2cccc3ccccc23)[C@H](C)CN([C@H](C)CO)C(=O)c2cc(NS(=O)(=O)c3ccccc3)ccc2O1", "activity change, negative = cytotoxicity": "5.51%"}
{"smiles": "C[C@@H]1CCCCO[C@H](CN(C)Cc2ccc(C(F)(F)F)cc2)[C@H](C)CN([C@H](C)CO)C(=O)c2cc(NS(=O)(=O)c3ccccc3)ccc2O1", "activity change, negative = cytotoxicity": "-17.2%"}
{"smiles": "C[C@@H]1CN([C@H](C)CO)S(=O)(=O)c2ccc(C#CC3CCCC3)cc2O[C@@H]1CN(C)C(=O)Cc1ccncc1", "activity change, negative = cytotoxicity": "14.9%"}
{"assay": "OVCAR-3 cell viability loss – plate reader, dry powder samples, PAX8 inhibitor project, dose response (AID 743044)", "details": "NIH:OVCAR-3 ovarian cancer cell viability; max activity: at 35 µM, stronger effect = lower value unless noted; series mostly up to 50 µM; activity change, negative = cytotoxicity: at the top concentration"}
{"smiles": "C[C@H](CO)N1C[C@H](C)[C@@H](CN(C)S(=O)(=O)c2ccc(Cl)cc2)OCCCC[C@H](C)Oc2ccc(NS(=O)(=O)c3ccc(Cl)cc3)cc2C1=O", "max activity": "-14.4% [at 8 µM, stronger effect = lower value]"}
{"smiles": "CCCNC(=O)Nc1ccc2c(c1)OC[C@H](C)N(Cc1ccc(-c3ccccn3)cc1)C[C@@H](C)[C@@H](OC)CN(C)C2=O", "max activity": "60.3%"}
{"smiles": "C[C@H]1CN([C@@H](C)CO)C(=O)c2cc(NS(=O)(=O)c3ccccc3)ccc2O[C@@H]1CN(C)Cc1ccc(Oc2ccccc2)cc1", "max activity": "-20.4% [at 8 µM, stronger effect = lower value]"}
{"smiles": "C[C@@H]1CN([C@@H](C)CO)C(=O)Cc2cc(NC(=O)CCC(F)(F)F)ccc2O[C@H]1CN(C)Cc1ccc(-c2ccccc2)cc1", "max activity": "-2.75% [at 16 µM, stronger effect = lower value]"}
{"smiles": "C[C@@H]1CN([C@H](C)CO)C(=O)Cc2cc(NC(=O)Nc3ccc(F)cc3)ccc2O[C@H]1CN(C)Cc1ccc(Cl)c(Cl)c1", "max activity": "19.8% [at 0.5 µM, stronger effect = lower value]"}
{"smiles": "C[C@@H]1CCCCO[C@@H](CN(C)Cc2ccc(C(F)(F)F)cc2)[C@@H](C)CN([C@@H](C)CO)C(=O)c2cc(NS(=O)(=O)c3ccccc3)ccc2O1", "max activity": "24.1% [at 0.26 µM, stronger effect = lower value]"}
{"smiles": "C[C@@H]1CCCCO[C@H](CN(C)Cc2ccc(Cl)c(Cl)c2)[C@H](C)CN([C@@H](C)CO)C(=O)c2cc(NC(=O)Nc3ccccc3)ccc2O1", "max activity": "4.55%"}
{"smiles": "COc1ccc(NC(=O)Nc2ccc3c(c2)CC(=O)N([C@H](C)CO)C[C@@H](C)[C@@H](CN(C)Cc2ccc(Oc4ccccc4)cc2)O3)cc1", "max activity": "-8.95% [at 16 µM, stronger effect = lower value]"}
{"smiles": "C[C@@H]1CCCCO[C@H](CN(C)Cc2ccc(C(F)(F)F)cc2)[C@H](C)CN([C@@H](C)CO)C(=O)c2cc(NS(=O)(=O)c3cccs3)ccc2O1", "max activity": "-8.64% [at 0.5 µM, stronger effect = lower value]"}
{"smiles": "CN1c2ccc(-c3cccc(F)c3)cc2[C@@H]2[C@@H](CCN2C(=O)Cc2ccccc2)[C@@H]1CO", "max activity": "21.5%"}
{"smiles": "O=C(Nc1ccc(Cl)c(Cl)c1)N[C@@H]1CC[C@H](CCn2cc(C3CCCCC3)nn2)O[C@H]1CO", "max activity": "-6.27% [at 16 µM, stronger effect = lower value]"}
{"smiles": "COc1cccc(S(=O)(=O)N2CC[C@H]3[C@@H](CO)N(C)c4ccc(C#Cc5ccc(F)cc5)cc4[C@H]32)c1", "max activity": "-17.2%"}
{"smiles": "O=C(C[C@H]1CC[C@H]2[C@@H](COC[C@@H](O)CN2Cc2ccc(Oc3ccccc3)cc2)O1)N1CCCCC1", "max activity": "35%"}
{"smiles": "C[C@@H]1CN([C@H](C)CO)C(=O)c2cc(NC(=O)Nc3ccc(F)cc3)ccc2O[C@@H](C)CCCCO[C@@H]1CN(C)Cc1ccc2c(c1)OCO2", "max activity": "-19.6% [at 4.2 µM, stronger effect = lower value]"}
{"smiles": "C[C@@H]1CCCCO[C@H](CN(C)Cc2ccc(C(F)(F)F)cc2)[C@H](C)CN([C@H](C)CO)C(=O)c2cc(NS(=O)(=O)c3cccs3)ccc2O1", "max activity": "29.1% [at 0.26 µM, stronger effect = lower value]"}
{"smiles": "C[C@@H]1CCCCO[C@@H](CN(C)Cc2ccc(C(F)(F)F)cc2)[C@@H](C)CN([C@@H](C)CO)C(=O)c2cc(NS(=O)(=O)c3ccc(F)cc3)ccc2O1", "max activity": "-6.83% [at 16 µM, stronger effect = lower value]"}
{"smiles": "O=S(=O)(c1ccccc1F)N1CC[C@@H]2[C@@H](CO)Nc3ccc(C4=CCCCC4)cc3[C@@H]21", "max activity": "10.3% [at 4.2 µM, stronger effect = lower value]"}
{"smiles": "Cc1noc(C)c1S(=O)(=O)N(C)C[C@@H]1OCCCC[C@H](C)Oc2ccc(NS(=O)(=O)c3ccc(Cl)cc3)cc2C(=O)N([C@H](C)CO)C[C@@H]1C", "max activity": "-11.5% [at 0.5 µM, stronger effect = lower value]"}
{"smiles": "COc1ccc(NC(=O)Nc2ccc3c(c2)C(=O)N([C@@H](C)CO)C[C@@H](C)[C@@H](CN(C)CC2CCCCC2)OCCCC[C@@H](C)O3)cc1", "max activity": "-9.76% [at 4.2 µM, stronger effect = lower value]"}
{"smiles": "C[C@@H]1CCCCO[C@@H](CN(C)C(=O)Nc2cccc3ccccc23)[C@H](C)CN([C@H](C)CO)C(=O)c2cc(NS(=O)(=O)c3ccccc3)ccc2O1", "max activity": "28.6% [at 2.1 µM, stronger effect = lower value]"}
{"smiles": "C[C@@H]1CCCCO[C@H](CN(C)Cc2ccc(C(F)(F)F)cc2)[C@H](C)CN([C@H](C)CO)C(=O)c2cc(NS(=O)(=O)c3ccccc3)ccc2O1", "max activity": "-11.2%"}
{"smiles": "C[C@@H]1CN([C@H](C)CO)S(=O)(=O)c2ccc(C#CC3CCCC3)cc2O[C@@H]1CN(C)C(=O)Cc1ccncc1", "max activity": "16.7% [at 0.5 µM, stronger effect = lower value]"}
